Experimental data: PubChem BioAssay

Experiments:
[1] = system: Botulinum neurotoxin type F light chain protease (Clostridium botulinum); test: Clostridium botulinum type F light chain protease inhibitors, microsphere substrate cleavage, validation (AID 588459); conditions: multiplex microsphere protease substrate cleavage assay, flow cytometry; at 10 µM; active compounds read high
[2] = target: Botulinum neurotoxin type A (Clostridium botulinum) (UniProt P0DPI0); test: BoNT/A light chain protease inhibitors, biochemical, multiplex microsphere flow cytometry, validation set (AID 588460); conditions: at 10 µM, active compounds read high
Botulinum neurotoxin type A (Clostridium botulinum), sequence (P0DPI0 whole entry, looked up): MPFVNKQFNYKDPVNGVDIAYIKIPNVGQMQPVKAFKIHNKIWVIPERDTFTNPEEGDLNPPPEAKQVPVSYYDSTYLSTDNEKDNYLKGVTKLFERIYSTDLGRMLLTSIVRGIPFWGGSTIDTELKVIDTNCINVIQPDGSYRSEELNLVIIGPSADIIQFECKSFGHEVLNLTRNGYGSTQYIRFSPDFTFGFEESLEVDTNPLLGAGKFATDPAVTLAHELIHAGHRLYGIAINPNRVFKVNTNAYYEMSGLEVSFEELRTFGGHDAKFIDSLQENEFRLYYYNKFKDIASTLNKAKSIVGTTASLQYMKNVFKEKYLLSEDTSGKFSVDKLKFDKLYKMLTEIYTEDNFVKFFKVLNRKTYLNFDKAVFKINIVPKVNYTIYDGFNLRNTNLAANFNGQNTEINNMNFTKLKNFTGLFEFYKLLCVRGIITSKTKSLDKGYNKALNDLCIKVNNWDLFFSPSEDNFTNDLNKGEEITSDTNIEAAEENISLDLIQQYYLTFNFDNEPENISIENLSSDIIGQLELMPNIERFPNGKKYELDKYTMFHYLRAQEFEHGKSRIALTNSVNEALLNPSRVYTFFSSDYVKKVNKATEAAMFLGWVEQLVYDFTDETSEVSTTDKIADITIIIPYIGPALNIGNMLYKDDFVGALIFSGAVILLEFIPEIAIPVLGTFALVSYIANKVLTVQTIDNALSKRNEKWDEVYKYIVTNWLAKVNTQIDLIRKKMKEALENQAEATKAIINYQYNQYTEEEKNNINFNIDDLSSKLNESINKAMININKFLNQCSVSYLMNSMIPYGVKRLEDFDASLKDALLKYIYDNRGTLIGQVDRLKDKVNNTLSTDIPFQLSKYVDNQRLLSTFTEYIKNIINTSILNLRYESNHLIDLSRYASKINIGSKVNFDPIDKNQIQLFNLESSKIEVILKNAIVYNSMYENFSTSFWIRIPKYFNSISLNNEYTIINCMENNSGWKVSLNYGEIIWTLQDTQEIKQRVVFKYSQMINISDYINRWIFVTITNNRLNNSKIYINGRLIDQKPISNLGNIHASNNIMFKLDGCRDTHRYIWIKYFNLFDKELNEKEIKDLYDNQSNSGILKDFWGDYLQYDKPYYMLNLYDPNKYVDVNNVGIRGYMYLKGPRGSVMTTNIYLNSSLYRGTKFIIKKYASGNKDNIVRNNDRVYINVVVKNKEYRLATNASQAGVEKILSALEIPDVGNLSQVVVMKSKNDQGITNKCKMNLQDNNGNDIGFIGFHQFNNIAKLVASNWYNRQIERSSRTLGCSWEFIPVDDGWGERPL

[3] = target: Lethal factor (Bacillus anthracis) (UniProt P15917); test: Bacillus anthracis lethal factor inhibition, microsphere flow cytometry protease assay, validation at 10 µM (AID 588461); conditions: multiplex microsphere protease cleavage assay, active compounds read high
Lethal factor (Bacillus anthracis), sequence (P15917 whole entry, looked up): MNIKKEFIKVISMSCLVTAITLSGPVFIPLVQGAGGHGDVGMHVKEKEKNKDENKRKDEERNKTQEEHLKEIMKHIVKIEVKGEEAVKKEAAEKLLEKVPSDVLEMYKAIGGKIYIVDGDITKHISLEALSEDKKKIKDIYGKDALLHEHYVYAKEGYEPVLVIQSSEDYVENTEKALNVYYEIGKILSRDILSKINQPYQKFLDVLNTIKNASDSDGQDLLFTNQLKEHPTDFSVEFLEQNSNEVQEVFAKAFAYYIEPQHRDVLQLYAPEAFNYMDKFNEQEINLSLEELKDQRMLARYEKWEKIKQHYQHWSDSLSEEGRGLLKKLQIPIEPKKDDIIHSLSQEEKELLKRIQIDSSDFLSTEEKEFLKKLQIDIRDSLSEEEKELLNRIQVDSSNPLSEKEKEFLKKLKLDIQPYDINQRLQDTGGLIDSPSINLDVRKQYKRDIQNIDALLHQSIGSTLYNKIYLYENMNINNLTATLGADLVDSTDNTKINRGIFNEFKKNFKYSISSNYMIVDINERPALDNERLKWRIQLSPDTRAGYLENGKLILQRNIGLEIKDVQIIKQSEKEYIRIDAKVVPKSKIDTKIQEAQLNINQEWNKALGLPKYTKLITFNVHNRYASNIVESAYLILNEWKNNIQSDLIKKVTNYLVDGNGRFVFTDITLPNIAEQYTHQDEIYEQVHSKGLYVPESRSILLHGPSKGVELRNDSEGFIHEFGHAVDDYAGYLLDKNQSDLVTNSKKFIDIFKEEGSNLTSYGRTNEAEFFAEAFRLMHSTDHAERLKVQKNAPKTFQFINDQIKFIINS

Measured: inhibition

CN(C)CCC=C1c2ccccc2CCc2ccccc21
inactive: [1] 1.3% | [2] 0.2% | [3] 0.7%

Cc1ccc(P(=O)(CSC(=N)N)c2ccc(C)cc2)cc1
inactive: [1] -1.3% | [2] -0.5% | [3] -7.5%

CC(C)CCn1c(N2CCc3ccccc3C2)nc2c1c(=O)[nH]c(=O)n2C
inactive: [1] -1.6% | [2] 0.3% | [3] 4%

Cn1c(=O)c2nc3ccccc3nc2n(C)c1=O
inactive: [1] -0.9% | [2] 0.5% | [3] -5.4%

CC1(C)CC(=O)C(C2(O)C(=O)Nc3ccccc32)CO1 (centres undefined)
inactive: [1] -0.1% | [2] -1.6% | [3] -6%

COC(=O)CN1C(=S)N(c2ccc(F)cc2)C(=O)C1CC(=O)Nc1ccccc1 (centres undefined)
inactive: [1] -5.7% | [2] -2% | [3] -5.6%

Cc1cc(C)nc(NS(=O)(=O)c2ccc(N)cc2)n1
inactive: [1] 1.3% | [2] 2.1% | [3] 3.4%

O=C(O)C(O)c1ccccc1 (centres undefined)
inactive: [1] 1.5% | [2] -1.4% | [3] 1.3%

COc1cc(/C=C(\C#N)C(=O)N2CCc3ccccc32)ccc1O
inactive: [1] 0.6% | [2] 1.6% | [3] 0.9%

O=C1c2ccccc2C2(c3ccccc3)NCCN12 (centres undefined)
inactive: [1] -1.6% | [2] -1.3% | [3] 8.5%

O=C(OCC1OC2OC3(CCCCC3)OC2C2OC3(CCCCC3)OC12)c1ccccc1 (centres undefined)
inactive: [1] -3.1% | [2] 2.6% | [3] -2.2%

C[C@]12CCC(=O)C[C@@H]1CC[C@@H]1[C@@H]2CC[C@]2(C)C=CC[C@@H]12
inactive: [1] 3.9% | [2] 0.7% | [3] -1.3%

CN(C)c1nc(N(C)C)nc(N(C)C)n1
inactive: [1] 6.4% | [2] 2.6% | [3] -4.2%
